Laboratory results as given in PubChem BioAssay (EPA / NIEHS).
The source made the active and inactive calls. The calls were made as follows: active = hit-call score of the fitted dose curve at least 0.9, where 1 is the maximum; inactive = score below 0.9.

read-out: Cyclin D2 (CCND2), CCND2 (gene 894); assay: LTEA_HepaRG_CCND2: Life Technologies and Expression Analysis (LTEA) Assay for Cyclin D2 (CCND2) using HepaRG (AID 2283449); settings: mRNA level, 48 h; actives raise or lower the signal;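 also: CCND2 transcript measured by TaqMan qRT-PCR and normalised to three housekeeping genes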
Summary of the method: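 Differentiated human HepaRG cells were exposed for 48 h in serum-free induction medium to eight half-log concentrations topping at 100 uM (0.5% DMSO vehicle). CCND2 mRNA was quantified by TaqMan qRT-PCR, normalised to ACTB, GAPDH and POLR2A, and fitted bidirectionally against DMSO.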

outcome, inactive:
CCN(CC)CCOc1ccc(C(=C(Cl)c2ccccc2)c2ccccc2)cc1
CCC(C)N(C)C(=O)c1cc2ccccc2c(-c2ccccc2Cl)n1 (stereo not given)
O=C(O)c1[nH]n(-c2ccc(S(=O)(=O)O)cc2)c(=O)c1N=Nc1ccc(S(=O)(=O)O)cc1
CO[C@@H]1COCC[C@@H]1N[C@@H]1CC[C@@](C(=O)N2CCc3ncc(C(F)(F)F)cc3C2)(C(C)C)C1
CC(=O)OC1CC(C)OC(C)O1 (stereo not given)
CCCCCCC(CCCCCCCCCCC(=O)OCC(COC(C)=O)OC(C)=O)OC(C)=O (stereo not given)
CN(C)CCCN1c2ccccc2Sc2ccc(Cl)cc21
O=C(O)CN(CC(=O)O)CC(=O)O
Cc1ccc(-c2cc(C(F)(F)F)nn2-c2ccc(S(N)(=O)=O)cc2)cc1
N[C@@H](Cc1c[nH]c2ccccc12)C(=O)O
CCCCOC(=O)CCCCC(=O)OCCCC
C#CC(O)C(CC)CCCC (stereo not given)
CCCCCCCCCC[N+](C)(C)[O-]
O=C1c2c(O)cccc2Cc2cccc(O)c21
CCCCCCCC(=O)OC
NC(=Nc1ccccc1)Nc1ccccc1
O=C(N[C@@H](c1ccccc1)[C@@H]1CCCCN1)c1cccc(C(F)(F)F)c1Cl
COc1ccc(C(=O)Nc2nc3ccccc3c(NCc3ccccc3)c2C#N)cc1
O=C(O)CC(O)(CC(=O)O)C(=O)O
S=c1[nH]c2ccccc2s1
O=C1NC(=O)C(c2ccccc2)(c2ccccc2)N1
O=C(Oc1ccccc1)c1cccc(C(=O)Oc2ccccc2)c1
CC1=C(C)S(=O)(=O)CCS1(=O)=O
CC(C)OC(=O)C(C)(C)Oc1ccc(C(=O)c2ccc(Cl)cc2)cc1
CC(COCC(C)OC(=O)c1ccccc1)OC(=O)c1ccccc1 (stereo not given)
CCCCc1nc2cccnc2n1Cc1ccc(-c2ccccc2-c2nnn[nH]2)cc1
Oc1ccccc1O
O=C1OC(c2ccc(O)cc2)(c2ccc(O)cc2)c2ccccc21
C=CCc1ccc(OC)c(OC)c1

AC50, active:
CC(=O)O[C@]1(C(C)=O)CC[C@H]2[C@@H]3C=C(Cl)C4=CC(=O)[C@@H]5C[C@@H]5[C@]4(C)[C@H]3CC[C@@]21C 7.8 nM
